# Test results as given in PubChem BioAssay (NCATS).
# Active and inactive are the calls of the source. A call without a number means that no potency is given here. The call rests on the fitted dose curve; in most records, active means well fitted activation curve with a large enough effect; inconclusive means small, poorly fitted or top-dose-only effect; inactive means flat fitted curve, though single readings scatter.
# Test: Confirmation and Secondary Assay for Modulators of Hemoglobin Beta Chain Splicing at IVS2 654 locus (AID 910);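 further: HeLa cells stably carrying EGFP split by mutant beta-globin IVS2-654 intron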;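 further: potency of activators that raise GFP signal by restoring correct splicing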
# Conditions: HeLa EGFP-654 splicing reporter, GFP fluorescence, 48 h; series mostly up to 38.3 µM
# Source text: NIH Chemical Genomics Center [NCGC] NIH Molecular Libraries Screening Centers Network [MLSCN] MLSCN Grant: 1 X01 MH080684-01 PI Name: Dr. Ryszard Kole NCGC Assay Overview: Modulation of Alternative Splicing as Therapy Abnormal splicing is associated with a number of diseases, including cancer and genetic diseases such as cystic fibrosis, muscular dystrophy and beta-thalassemia. Alteration of disease associated splicing patterns provides a promising target for treatment. […] Mutations in the second intron of the b-globin gene at positions 654 or 705 are clinically relevant and cause mis-splicing which results in an out of frame gene product. […] EGFP-654 HeLa Cells as screen system. HeLa cell lines were stably transfected with a construct in which the EGFP (enhanced green fluorescent protein) cDNA was interrupted by the second intron of the beta-globin gene (IVS2-654). The ISV2 intron contains mutations which cause mis-splicing of EGFP and premature termination of EGFP which results in a nonfluorescent protein product. […] Expression of the transgene was driven by the CMV promoter. We concluded that a low molecular weight compound, which restored correct splicing of intron 2 would also generate functional EGFP protein, resulting in a fluorescent signal. Thus, the HeLa cells that express the EGFP-654 construct can be used for high throughput screening of a chemical library.
# NCGC Assay Protocol Summary: Confirmatory Screening. Freshly thawed HeLa EGFP-654 cells were seeded in 5 ul of optimem media (Invitrogen) containing 2 % fetal calf serum (Hyclone) and 1x penicillin/streptomycin (Invitrogen) at a concentration of 500 cells per well in 1536-well plates. Cells were incubated overnight at 37C in 5% CO2. The next day, cells were treated with DMSO, 500 nM antisense ISV2 654 PNA control oligo, or library compound and allowed to grow at 37C in 5% CO2 for 2 days. The PNA oligo blocked the mutation site in the intron and allowed proper (wild type) splicing to occur, resulting in full length EGFP expression and also allowed for optimization of the assay parameters. Plates were read in the Acumen Explorer (TTP Labtech) using 488 nm laser excitation and 500-520 nm emission PMT filter in a 1 x 8 uM capture mode. Fluorescnet objects ranging in size from 5 to 250 uM were measured and the total peak GFP intensity for each well was used for data analysis. Keywords: Thalassemia, beta-thalassemia, beta-globin, EGFP, ISV2 654, ISV2 705, SSO, PNA, antisense, splicing, MLSMR, MLSCN, NIH Roadmap, qHTS, NCGC
# Potency means the concentration at half of the fitted maximal effect.
row,Compound,Potency
1,Cc1ccccc1-c1cc(Nc2ccc(F)cc2)ncn1,inactive
2,COCCNc1nc(-c2cccc(OC)c2)nc2ccccc12,inactive
3,Cc1cccc(CNc2nc(-c3c(C)noc3C)nc3ccccc23)c1,inactive
4,C=C[C@](C)(O)CCC1C(=C)CC(OC(C)=O)C2C(C)(C)CCCC12C (stereo not given in full),inactive
5,COc1cccc(-c2nccc(NC3CCNCC3)n2)c1,inactive
6,CO/N=C(/C(=O)NC1C(=O)N2C(C(=O)O)=C(CSc3nc(=O)c(O)nn3C)CSC12)c1csc(N)n1 (stereo not given),inactive
7,CS(=O)(=O)Nc1cccc(-c2ccc3ncnc(Nc4ccc(F)cc4)c3c2)c1,inactive
8,Cc1cccc(CNc2ncnc3ccc(-c4ccccc4C#N)cc23)c1,inactive
9,CC1(C)SC2C(NC(=O)Cc3ccccc3)C(=O)N2C1C(=O)O (stereo not given),inactive
10,Cc1cccc(CNc2ccnc(-c3cccc(NS(C)(=O)=O)c3)n2)c1,inactive
11,CN(C)Cc1ccccc1-c1ccc2ncnc(NCc3cccs3)c2c1,inactive
12,Nc1ccn(C2OC(CO)C(O)C2O)c(=O)n1 (stereo not given),inactive
13,COc1ccccc1CNc1ncncc1-c1ccc(N(C)C)cc1,inactive
14,CN(C)C(=O)c1ccc(-c2cncnc2NCc2cccs2)cc1,inactive
15,Cc1[nH]ccc2c1[nH]c1cc(=O)ccc12,inactive
16,Cc1cccc(CNc2ccnc(-c3ccccc3CN(C)C)n2)c1,inactive
17,COC(=O)[C@@H]1C2CC3c4[nH]c5cc(OC)ccc5c4CCN3CC2C[C@H](OC(=O)c2cc(OC)c(OC)c(OC)c2)C1OC (stereo not given in full),15.8 µM (active)
18,COCCNc1nc(-c2ccccc2C)nc2ccccc12,inactive
19,Cc1noc(C)c1-c1ccc2ncnc(N(C)Cc3ccco3)c2c1,inactive
20,COC(=O)c1c(C)cc(OC(=O)c2c(C)cc(O)c(C=O)c2O)c(C)c1O,inactive

row,Compound,Potency
1,CN(C)Cc1ccccc1-c1ccc2ncnc(N3CCOCC3)c2c1,inactive
2,CNc1nc(-c2ccccc2C(F)(F)F)nc2ccccc12,inactive
3,c1ccc2c(Nc3ccncc3)nc(-c3ccoc3)nc2c1,inactive
4,Clc1ccccc1-c1cc(NCc2cccnc2)ncn1,inactive
5,CC1(C)C(O)CC[C@]2(C)C1CC[C@@]1(C)C2C(=O)C=C2[C@@H]3C[C@@](C)(C(=O)O)CC[C@@]3(C)CCC21C (stereo not given in full),inactive
6,C#C[C@]1(O)CCC2C3CCC4=C(CCC(=O)C4)C3CC[C@@]21C (stereo not given in full),inactive
7,CN(C)CCOC(c1ccccc1)c1ccccc1 (tested in a mixture with another compound),inactive
8,Cc1cccc(CNc2cc(-c3cccnc3)ncn2)c1,inactive
9,N#Cc1ccccc1-c1cncnc1NCc1cccnc1,inactive
10,CN(Cc1ccco1)c1nc(-c2cccc(C#N)c2)nc2ccccc12,inactive
11,COc1cc2c(cc1OC)C1Cc3ccc(OC)c(OC)c3CN1CC2 (stereo not given),inactive
12,CN(C)C(=O)c1ccc(-c2nccc(NCc3cccnc3)n2)cc1,inactive
13,c1ccc(Nc2ncnc3ccc(-c4ccc5c(c4)OCO5)cc23)cc1,inactive
14,COc1ccccc1CNc1nc(-c2ccc(N(C)C)cc2)nc2ccccc12,inactive
15,Cc1ccccc1-c1nc(-n2ccnc2)c2ccccc2n1,inactive
16,CN(C)Cc1ccccc1-c1cncnc1NCc1ccccc1,inactive
17,C=CCc1ccc(OC(=O)c2ccccc2)c(OC)c1,inactive
18,CNc1ncnc2ccc(-c3cccc(NS(C)(=O)=O)c3)cc12,inactive
19,CN(C)Cc1ccccc1-c1ccc2ncnc(NCc3ccccc3)c2c1,inactive
20,Cc1ccccc1-c1nc(NCCN2CCOCC2)c2ccccc2n1,inactive
